PubChem BioAssay (NCATS)
Values joined by “and” are separate entries in the source; they are usually repeats but may differ in a detail not shown here. Equal values may be shown once. Results filed as inconclusive are left out. A number with no mark means an inactive call. Calls follow the shape of the dose curve; as a rule, active = well fitted activation curve with a large enough effect; inconclusive = small, poorly fitted or top-dose-only effect; inactive = flat fitted curve, though single readings scatter.

Experiment: qHTS assay for environmental chemicals that activate the Aryl hydrocarbon Receptor (AhR) signaling pathway (AID 651777); also: % of control where 0% means no effect; nearly all actives have a fitted effect of over 15% in size
Settings: 1A2-DRE human hepatoma cells, luciferase, 24 h; hits give high values
Text: National Center for Advancing Translational Sciences [NCATS]
NIH Chemical Genomics Center [NCGC]
U.S. Environmental Protection Agency [EPA]
National Institutes of Environmental Health Sciences [NIEHS]
National Toxicology Program [NTP]
The Aryl hydrocarbon Receptor (AhR) plays a critical role in the development of cancer or neoplasm and its formation is most likely due to genetic mutations and the influence of environment. Exposure to environmental pollutants such as polycyclic aromatic hydrocarbons (PAH), their halogenated derivatives and heterocyclic amines causes the induction of phase I and II enzymes. The transcriptional activation of CYP1A2 is directly regulated by AhR.
A cell based assay (1A2-DRE cells, developed by Puracyp, Inc., CA) was used to assess the activation of AhR. Human hepatoma cells were stably transfected with the dioxin response element (DRE) and CYP1A2 promoter fused to a luciferase gene. Increased luciferase activity can be used to identify the compounds that cause the induction of CYP1A2 and AhR activation.
1,200 cells in 5 uL/well were dispensed into white wall/solid bottom 1536-well plates using a Multidrop Combi (Thermo Scientific) dispenser. Following transfer of 23 nL compound or DMSO vehicle by a pin tool, the plates were incubated 24 hr at 37 C and 5% CO2. 5 ul One-Glo (Promega) was then added to each well and following 30 min incubation at room temperature, luciferase activity was quantified on a ViewLux CCD-based plate reader.
`CNC[C@H](O)c1cccc(O)c1` showed an activation of -0.659%. In the case of `Cn1cnc([N+](=O)[O-])c1Sc1ncnc2nc[nH]c12`, the activation is reported as -4.71% and -5.39%. `Cc1[nH]c(=O)c(C#N)cc1-c1ccncc1` showed an activation of 0.896%. `NS(=O)(=O)c1cc2c(cc1Cl)NC=NS2(=O)=O` showed an activation of -1.42%. For `NC(N)=NC(=O)c1nc(Cl)c(N)nc1N`, the activation was 6.31%. Compound `O=c1[nH]cnc2[nH]ncc12` has an activation of -0.722%. In the case of `NC(=O)c1cnccn1`, the activation is reported as -0.771% and 0.812%. Work on `O=C1CCC(N2C(=O)c3ccccc3C2=O)C(=O)N1` (stereo unspecified) yielded an activation of -0.0215%. Compound `Cc1c(C)c2c(c(C)c1O)CCC(C)(COc1ccc(CC3SC(=O)NC3=O)cc1)O2` (stereo unspecified) has an activation of 5.68%. Compound `O=NN(CCCl)C(=O)NCCCl` has an activation of 0.58%. In the case of `CC(=O)Oc1ccccc1C(=O)O`, the activation is reported as 0.977% and -1.01% and -0.15%. For `NC[C@H](O)c1ccc(O)c(O)c1`, the activation was 0.207%. `Cc1ccccc1C(OCCN(C)C)c1ccccc1` (stereo unspecified) gave an activation of 0.382%. Work on `Cc1cc2c(C(C)C)c(O)c(O)c(C=O)c2c(O)c1-c1c(C)cc2c(C(C)C)c(O)c(O)c(C=O)c2c1O` yielded an activation of -3.15%. For `CC(C)(Sc1ccc(CCN(CCCCC2CCCCC2)C(=O)NC2CCCCC2)cc1)C(=O)O`, the activation was 0.388%. `C[C@]12CCC(=O)C=C1CC[C@@H]1[C@@H]2[C@@H](O)C[C@@]2(C)[C@H]1CC[C@]2(O)C(=O)CO` showed an activation of -1.47%.
